{"source": "ChEMBL document CHEMBL3988442", "about": "“University of Dundee, Small-Polar-MMV Screening Library” (2021)", "note": "The whole screen tested about 69,000 compounds, of which about 10 (0.01%) showed an effect of 50% or more. Only a selection was taken, and strong results are over-represented in it overall."}
{"target": "ClpP1P2 (Mycobacterium tuberculosis (strain ATCC 25618 / H37Rv)) (UniProt P9WPC5+P9WPC3)", "assay": "in vitro assay to detect presence of AMC directly proportional to the activity of ClpP1P2. GHDDI collaboration.", "format": "functional", "design": "scale not given: direction of the effect not stated beside the values", "details": "50 µM", "units": {"Percent Effect": "%"}}
{"molecule": "Cc1nc(CN2C(=O)CC[C@@H]3[C@H]2CCN3C(=O)c2ccccn2)cs1", "Percent Effect": 2.69}
{"molecule": "Cc1cc(CN2C[C@@H]3CCCO[C@@H]3[C@H](Nc3ccccn3)C2)no1", "Percent Effect": -4.49}
{"molecule": "Cc1ccc([C@]2(O)CC[C@H]3CN(Cc4ccncc4)C[C@H]32)nc1", "Percent Effect": 23.9}
{"molecule": "Cc1ccnn1CCC(=O)N1CCCC[C@]2(C)NC(=O)CCC[C@H]12", "Percent Effect": 2.82}
{"molecule": "N#Cc1ccccc1C(=O)N1C[C@H]2CC[C@@H]1CN(c1ncccn1)C2", "Percent Effect": 12.4}
{"molecule": "Cc1nc(NCC2CC2)nc2c1COCC21CCN(C(=O)NC(C)C)C1", "note": "(stereo unspecified)", "Percent Effect": 6.34}
{"molecule": "O=C1C[C@@H]2[C@H](CCN2Cc2ccco2)N1c1ccsc1", "Percent Effect": -3.07}
{"molecule": "CCN1CC[C@@]2(C(=O)N3CCOCC3)CCN(C(=O)CC(C)C)CC[C@@H]12", "Percent Effect": -11.5}
{"molecule": "Cc1nn(C)c(C)c1S(=O)(=O)N1C[C@@H]2C[C@@H](C)O[C@@H]2C1", "Percent Effect": -4.66}
{"molecule": "O=C1CC[C@]2(CC[C@@H](NCc3cccnc3)CC2)N1Cc1ccccc1", "Percent Effect": 9.66}
{"molecule": "CCN1CCO[C@@H]2CN(S(=O)(=O)c3cccs3)CC[C@@H]2C1", "Percent Effect": 1.3}
{"molecule": "c1cc(CN2CCO[C@@H]3CNC[C@@H]32)co1", "Percent Effect": -6.86}
{"molecule": "COc1cc2c(cc1-c1nc3c(cnn3C(C)C3CC3)[nH]1)OCO2", "note": "(stereo unspecified)", "Percent Effect": 21.1}
{"molecule": "COCCN1CCN(C(=O)c2ccccc2C(C)=O)[C@H]2CS(=O)(=O)C[C@H]21", "Percent Effect": -4.44}
{"molecule": "O=C(c1cccnc1)N1C[C@@H]2OCCN(CCN3CCCC3)[C@@H]2C1", "Percent Effect": 4.78}
{"molecule": "CCC1=N[C@@]2(CC[C@@H]3CN(S(=O)(=O)CC)C[C@@H]32)C(=O)N1CC", "Percent Effect": -9.65}
{"molecule": "CCC(=O)N1C[C@@H]2CCN(c3cnccn3)C[C@@H]2C1", "Percent Effect": 27.9}
{"molecule": "Cc1ccc(C(=O)N2CC[C@@H]3[C@H]2CCC(=O)N3CCN(C)C)cn1", "Percent Effect": 15.8}
{"molecule": "O=C(C[C@H]1[C@H]2CN(Cc3ccc(F)cc3)C[C@@H]12)N1CCCC1", "Percent Effect": -10.3}
{"molecule": "COCCN1C[C@@H]2[C@@H](OC)CCN(S(=O)(=O)c3cccnc3)[C@@H]2C1", "Percent Effect": -10.6}
{"molecule": "COCC(=O)N1CCN(S(=O)(=O)c2cccs2)[C@H]2CS(=O)(=O)C[C@H]21", "Percent Effect": 21.1}
{"molecule": "O=C(CN1C[C@H]2CC[C@@H]1CN(Cc1ccccn1)C2)Nc1ccccc1", "Percent Effect": -28.1}
{"molecule": "CN1C[C@H]2CN(C(=O)c3ccc4c(c3)OCO4)CCN2C1=O", "Percent Effect": -1.11}
{"molecule": "CCCS(=O)(=O)N1C[C@@H]2CN(Cc3ccoc3)CCO[C@@H]2C1", "Percent Effect": 2.92}
{"molecule": "CCS(=O)(=O)N1CCC[C@]2(C(=O)N(C)C)CN(c3ncccn3)C[C@@H]2C1", "Percent Effect": 5.41}
{"molecule": "CC(=O)N1CCC(c2cncc(N3CCOCC3)n2)CC1", "Percent Effect": 55.4}
{"molecule": "CN(C)CCN1C[C@@H]2OCCN(Cc3cnn(C)c3)[C@@H]2C1", "Percent Effect": 12}
{"molecule": "CC(=O)N1CCC(c2cncc(N3CCC(O)C3)n2)CC1", "note": "(stereo unspecified)", "Percent Effect": -28.1}
{"molecule": "COc1ccc(-c2ncccc2C(=O)N2C[C@H]3CC[C@@H]2C3)cn1", "Percent Effect": -2.59}
{"molecule": "Cc1noc([C@H]2COC[C@H]3CN(C(=O)Cc4cccs4)C[C@H]32)n1", "Percent Effect": -9.33}
{"molecule": "O=C(c1ccoc1)N1CC[C@@H]2O[C@@H](COCCN3CCCC3)CC[C@@H]21", "Percent Effect": 8.08}
{"molecule": "CN(C)C[C@H]1OC[C@@H]2CCN(S(=O)(=O)c3cccs3)C[C@@H]21", "Percent Effect": -1.92}
{"molecule": "CN(C)C[C@]12COC[C@H]1CN(C(=O)Cc1ccc3c(c1)OCO3)C2", "Percent Effect": 7.79}
{"molecule": "Cc1cc(CN2CCCC2)cc(Oc2ccc3c(c2)CC(CN)O3)c1", "note": "(stereo unspecified)", "Percent Effect": -31.6}
{"molecule": "O=C(NCc1ccccn1)[C@H]1COC[C@H]2CN(CC3CC3)C[C@H]21", "Percent Effect": 7.53}
{"molecule": "Cc1ccc(CN2CCO[C@@H]3C[C@@H](C(=O)NC(C)C)C[C@H]32)o1", "Percent Effect": -8.36}
{"molecule": "O=C(NCCc1cccs1)[C@]12COC[C@H]1CN(Cc1ccccn1)C2", "Percent Effect": 21.1}
{"molecule": "CCNC(=O)N1C[C@@H]2OCC(=O)N(CC3CCCCC3)[C@@H]2C1", "Percent Effect": 5.8}
{"molecule": "Cc1cccc(CN2C(=O)CC[C@H]3[C@@H]2CCN3CC(=O)N(C)C)n1", "Percent Effect": 2.64}
{"molecule": "CNC(=O)[C@@]12CCO[C@@H]1CCN(Cc1ccc3c(c1)OCO3)C2", "Percent Effect": 14.7}
{"molecule": "CCCc1nc(N2CCCN3CCC[C@H]3C2)c2cnn(C)c2n1", "Percent Effect": 7.09}
{"molecule": "CN(C)S(=O)(=O)N1CC[C@]2(O)CCN(Cc3cccc(C#N)c3)C[C@@H]2C1", "Percent Effect": -12.9}
{"molecule": "COc1ccc(CC(=O)N2C[C@H]3CN(Cc4ccccn4)C[C@H]3C2)cc1", "Percent Effect": -3.43}
{"molecule": "Cc1noc(C)c1CN1C[C@H](OCC(=O)N(C)C)[C@H]2OCCC[C@H]21", "Percent Effect": -8.82}
{"molecule": "NC(=O)c1cc2c(nc1N1C[C@H]3OC(=O)N(C4CCCC4)[C@H]3C1)CCC2", "Percent Effect": 3.22}
{"molecule": "Cn1ccnc1CN1CCO[C@H]2C(CNC(=O)c3ccco3)CC[C@@H]21", "note": "(stereo partly specified)", "Percent Effect": 0.912}
{"molecule": "Cc1cnc(N2C[C@H]3CCN(CC4CC4)C[C@H]3C2)nc1", "Percent Effect": -8.8}
{"molecule": "CN(C)C(=O)N1CCC[C@]2(C(=O)N(C)C)CN(c3ccccn3)C[C@@H]2C1", "Percent Effect": -16.1}
{"molecule": "COC[C@]12COC[C@H]1CN(Cc1ccc3ccccc3n1)C2", "Percent Effect": 8.31}
{"molecule": "Cc1nc(-c2ccc(CC(=O)N3CCN(C(=O)C(C)C)CC3)cc2)cs1", "Percent Effect": 88.4}
{"molecule": "O=C(NC[C@]12COC[C@H]1CN(Cc1nccs1)C2)c1cscn1", "Percent Effect": 2.68}
{"molecule": "O=C(CCC(F)(F)F)N1CCN(Cc2ccncc2)[C@@H]2CS(=O)(=O)C[C@@H]21", "Percent Effect": -11.9}
{"molecule": "CN(C)c1nccc(N2CCO[C@H]3CN(Cc4ccsc4)C[C@H]32)n1", "Percent Effect": -1.49}
{"molecule": "Cc1ccoc1C(=O)N1C[C@@H](OCC2CCOCC2)[C@H]2OCCC[C@H]21", "Percent Effect": -0.469}
{"molecule": "Cn1cc(CN2CC[C@@H]3O[C@H](C(=O)N4CCOCC4)C[C@@H]32)cn1", "Percent Effect": -11.6}
{"molecule": "CN1C[C@H]2C[C@H](C(=O)Nc3cccnc3)[C@@H](C1)O2", "Percent Effect": -5.71}
